Some targets named below: RELARELA (p65 homodimer) (Homo sapiens, UniProt Q04206 1-307); p50p50 homodimer (Homo sapiens, UniProt P19838 7-356); RELB subunit;p50 subunit (Homo sapiens;Homo sapiens, UniProt Q01201;P19838 120-401;7-356).
Common to all, as to experiment: protein binding microarray; high values mean tight binding
What all share (details): dsDNA, one strand shown

A further assay concerns the target T1, p52p52 homodimer (Homo sapiens, UniProt Q00653 4-332).
T1 sequence: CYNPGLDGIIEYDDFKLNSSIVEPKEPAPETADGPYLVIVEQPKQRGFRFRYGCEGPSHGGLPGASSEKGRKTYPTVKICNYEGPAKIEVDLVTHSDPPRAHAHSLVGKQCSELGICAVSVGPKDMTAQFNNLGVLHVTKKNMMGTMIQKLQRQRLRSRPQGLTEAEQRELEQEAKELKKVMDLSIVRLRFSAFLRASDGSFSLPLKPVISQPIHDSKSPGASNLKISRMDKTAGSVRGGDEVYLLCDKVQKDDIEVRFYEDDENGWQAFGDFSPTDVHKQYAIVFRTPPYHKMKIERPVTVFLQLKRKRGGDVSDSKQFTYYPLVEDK

For assay [1], the target named is RELA (p65) subunit of heterodimer;p50 subunit (Homo sapiens;Homo sapiens, UniProt Q04206;P19838 1-307;7-356).
Assay [2] concerns the target RELA (p65) subunit of heterodimer;p52 subunit (Homo sapiens;Homo sapiens, UniProt Q04206;Q00653 1-307;4-332).
The next assay concerns the target T2, RELB subunit;p52 subunit (Homo sapiens;Homo sapiens, UniProt Q01201;Q00653 120-401;4-332).
T2 sequence 1: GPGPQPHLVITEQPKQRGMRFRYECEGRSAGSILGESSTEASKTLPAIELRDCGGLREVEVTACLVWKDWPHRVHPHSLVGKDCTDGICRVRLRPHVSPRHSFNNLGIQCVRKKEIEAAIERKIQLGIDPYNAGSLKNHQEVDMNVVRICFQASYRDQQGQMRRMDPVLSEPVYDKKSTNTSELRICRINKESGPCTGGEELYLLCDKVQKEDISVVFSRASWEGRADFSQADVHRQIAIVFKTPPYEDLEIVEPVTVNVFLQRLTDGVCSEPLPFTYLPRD
T2 sequence 2: T1 sequence

Assay [3] concerns the target C-Rel subunit;p50 subunit (Homo sapiens;Homo sapiens, UniProt Q04864;P19838 1-285;7-356).
In assay [4] the target is T3, C-Rel subunit;p52 subunit (Homo sapiens;Homo sapiens, UniProt Q04864;Q00653 1-285;4-332).
T3 sequence 1: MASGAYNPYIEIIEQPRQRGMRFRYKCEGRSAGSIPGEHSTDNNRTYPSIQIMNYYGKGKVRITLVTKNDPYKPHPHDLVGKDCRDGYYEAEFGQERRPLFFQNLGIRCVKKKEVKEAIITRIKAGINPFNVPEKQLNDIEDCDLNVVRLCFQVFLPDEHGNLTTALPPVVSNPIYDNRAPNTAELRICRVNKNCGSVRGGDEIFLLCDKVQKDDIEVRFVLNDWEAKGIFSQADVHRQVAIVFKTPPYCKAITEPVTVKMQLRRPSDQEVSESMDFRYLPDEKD
T3 sequence 2: T1 sequence

From PMC3218832 come the findings set out here.

Sequence of p50p50 homodimer (P19838 7-356): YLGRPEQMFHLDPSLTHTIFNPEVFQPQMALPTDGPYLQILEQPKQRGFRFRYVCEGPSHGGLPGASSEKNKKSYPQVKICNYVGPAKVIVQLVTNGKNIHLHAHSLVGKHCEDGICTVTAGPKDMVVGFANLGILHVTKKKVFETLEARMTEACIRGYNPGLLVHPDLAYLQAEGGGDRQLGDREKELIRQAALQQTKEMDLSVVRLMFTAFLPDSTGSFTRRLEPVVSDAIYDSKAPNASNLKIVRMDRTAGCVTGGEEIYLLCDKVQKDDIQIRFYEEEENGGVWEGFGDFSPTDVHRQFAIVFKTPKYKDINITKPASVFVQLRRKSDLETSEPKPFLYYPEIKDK
Sequence of RELA (p65) subunit of heterodimer;p50 subunit (Q04206 1-307, chain 1 of 2): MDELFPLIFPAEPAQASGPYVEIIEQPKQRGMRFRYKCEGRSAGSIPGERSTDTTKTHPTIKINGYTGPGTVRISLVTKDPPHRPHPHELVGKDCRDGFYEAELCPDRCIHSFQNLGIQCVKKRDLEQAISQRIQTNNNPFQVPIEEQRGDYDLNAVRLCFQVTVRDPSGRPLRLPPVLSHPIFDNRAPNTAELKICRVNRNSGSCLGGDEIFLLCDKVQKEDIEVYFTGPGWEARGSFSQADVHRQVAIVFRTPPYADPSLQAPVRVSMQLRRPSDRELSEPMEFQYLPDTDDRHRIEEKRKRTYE
Sequence of RELA (p65) subunit of heterodimer;p50 subunit (P19838 7-356, chain 2 of 2): as the sequence (P19838 7-356) above
Sequence of RELARELA (p65 homodimer) (Q04206 1-307): as the sequence (Q04206 1-307, chain 1 of 2) above

On to CGAGAGCCCCT, for which the binding signal was -0.807 z-score in the assay with RELARELA (p65 homodimer); 0.741 z-score in the assay with p50p50 homodimer; 0.297 z-score with p52p52 homodimer; 0.363 z-score in assay [1]; 0.418 z-score in assay [2]; 0.502 z-score with RELB subunit;p50 subunit. The binding signal is 0.576 z-score in the assay with RELB subunit;p52 subunit, 0.0988 z-score in [3] and 0.379 z-score in [4].

As to CGAGGAATCCT, the binding signal with RELARELA (p65 homodimer) is -0.235 z-score; with p50p50 homodimer, -1.18 z-score; with p52p52 homodimer it was -0.504 z-score; in assay [1] it was -0.879 z-score; in [2], -0.8 z-score; in the assay with RELB subunit;p50 subunit it was -1.08 z-score. The values for the binding signal (with RELB subunit;p52 subunit; in assay [3]; in assay [4]) were -0.975 z-score, -0.824 z-score and -0.613 z-score, respectively.

With CAGGGGATCCC, the binding signal was found to be 1.59 z-score in the assay with RELARELA (p65 homodimer); 1.03 z-score in the assay with p50p50 homodimer; 1.66 z-score with p52p52 homodimer; 1.73 z-score in assay [1]; 1.49 z-score in assay [2]; 1.12 z-score with RELB subunit;p50 subunit. For the same sequence, the binding signal amounted to 1.18 z-score in the assay with RELB subunit;p52 subunit, 0.893 z-score in assay [3] and 1.42 z-score in assay [4].

Turning to AGGTGTGCCCT, the binding signal with RELARELA (p65 homodimer) was -0.542 z-score; with p50p50 homodimer it was -1.63 z-score; with p52p52 homodimer it was -0.541 z-score; in assay [1], -0.712 z-score; in assay [2], -0.661 z-score; with RELB subunit;p50 subunit, -0.956 z-score. In addition, the binding signal with RELB subunit;p52 subunit was -0.903 z-score; in assay [3] it was -0.883 z-score; in [4] it was -0.535 z-score.

Turning to AAGTACCTCCT, the binding signal was 0.111 z-score in the assay with RELARELA (p65 homodimer); 0.67 z-score in the assay with p50p50 homodimer; 0.0441 z-score in the assay with p52p52 homodimer; 0.737 z-score in assay [1]; -0.123 z-score in assay [2]; 0.852 z-score in the assay with RELB subunit;p50 subunit. The values for the binding signal (with RELB subunit;p52 subunit; in assay [3]; in assay [4]) were 0.227 z-score, 0.224 z-score and -0.202 z-score, respectively.

On to CGGTTATCCCT, for which the binding signal with RELARELA (p65 homodimer) was found to be 0.134 z-score; in the assay with p50p50 homodimer, 0.215 z-score; in the assay with p52p52 homodimer, 0.38 z-score; in assay [1] it was 0.0537 z-score; in assay [2] it was 0.272 z-score; with RELB subunit;p50 subunit, 0.229 z-score. The binding signal with RELB subunit;p52 subunit is 0.321 z-score; in assay [3] it was 0.223 z-score; in assay [4], 0.381 z-score.

On to CAAAACACCCC, for which the binding signal is 0.0833 z-score with RELARELA (p65 homodimer); 0.707 z-score with p50p50 homodimer; 0.313 z-score with p52p52 homodimer; 0.534 z-score in [1]; 0.701 z-score in assay [2]; 0.488 z-score with RELB subunit;p50 subunit. Also, the binding signal in the assay with RELB subunit;p52 subunit was found to be 1.03 z-score; in [3] it was 0.611 z-score; in assay [4] it was 0.701 z-score.

Regarding AGGGTTGCCCT, the binding signal in the assay with RELARELA (p65 homodimer) is -0.236 z-score; with p50p50 homodimer, -1.22 z-score; with p52p52 homodimer, -0.523 z-score; in [1], -0.681 z-score; in assay [2], -0.727 z-score; in the assay with RELB subunit;p50 subunit it was -0.807 z-score. For the same sequence, the figures for the binding signal (with RELB subunit;p52 subunit; in assay [3]; in assay [4]) were -0.774 z-score, -0.341 z-score and -0.29 z-score, respectively.

Regarding CAATGAATCCC, the binding signal with RELARELA (p65 homodimer) was -0.259 z-score; with p50p50 homodimer, -0.487 z-score; in the assay with p52p52 homodimer it was -0.235 z-score; in [1], -0.428 z-score; in assay [2], -0.353 z-score; with RELB subunit;p50 subunit, -0.22 z-score. Moreover, the binding signal with RELB subunit;p52 subunit is -0.356 z-score; in assay [3] it was -0.0958 z-score; in assay [4], -0.345 z-score.

Regarding AGATAGATCCT, the binding signal with RELARELA (p65 homodimer) was -0.82 z-score; with p50p50 homodimer, -1.87 z-score; in the assay with p52p52 homodimer it was -0.716 z-score; in [1] it was -1.06 z-score; in [2], -1.23 z-score; with RELB subunit;p50 subunit it was -1.03 z-score. The binding signal was -0.915 z-score with RELB subunit;p52 subunit, -1.64 z-score in [3] and -0.98 z-score in assay [4].

With GGAATCGTCCC, the binding signal in the assay with RELARELA (p65 homodimer) was 0.862 z-score; with p50p50 homodimer it was 0.42 z-score; with p52p52 homodimer, 0.582 z-score; in assay [1], 0.504 z-score; in assay [2] it was 0.591 z-score; with RELB subunit;p50 subunit it was 0.29 z-score. In addition, the binding signal in the assay with RELB subunit;p52 subunit was found to be 0.267 z-score; in assay [3] it was 0.649 z-score; in assay [4] it was 0.392 z-score.

In the case of AAAAGAATCCC, the binding signal was 0.306 z-score in the assay with RELARELA (p65 homodimer); 0.444 z-score with p50p50 homodimer; 0.44 z-score in the assay with p52p52 homodimer; 0.389 z-score in [1]; 0.575 z-score in [2]; 0.356 z-score with RELB subunit;p50 subunit. For the same sequence, the results for the binding signal (with RELB subunit;p52 subunit; in assay [3]; in assay [4]) were 0.317 z-score, 0.495 z-score and 0.359 z-score, respectively.

Take CAAAGAACCCT: the binding signal with RELARELA (p65 homodimer) is -0.87 z-score; with p50p50 homodimer it was -0.409 z-score; with p52p52 homodimer, -0.354 z-score; in assay [1], -0.631 z-score; in [2], -0.614 z-score; with RELB subunit;p50 subunit it was -0.682 z-score. For the same sequence, the binding signal in the assay with RELB subunit;p52 subunit was -0.58 z-score; in assay [3], -0.78 z-score; in [4] it was -0.544 z-score.

Consider AAGTGGCCCCC, for which the binding signal is -0.634 z-score with RELARELA (p65 homodimer); 0.242 z-score with p50p50 homodimer; -0.0278 z-score with p52p52 homodimer; -0.101 z-score in [1]; 0.0039 z-score in assay [2]; 0.173 z-score with RELB subunit;p50 subunit. Moreover, the binding signal came out at 0.29 z-score in the assay with RELB subunit;p52 subunit, 0.101 z-score in [3] and 0.0509 z-score in [4].

On to GGGGTACTCCT, for which the binding signal with RELARELA (p65 homodimer) came out at 0.917 z-score; in the assay with p50p50 homodimer, 0.595 z-score; with p52p52 homodimer, 0.756 z-score; in [1] it was 0.47 z-score; in [2], 0.851 z-score; with RELB subunit;p50 subunit, 0.471 z-score. In addition, the figures for the binding signal (with RELB subunit;p52 subunit; in [3]; in [4]) were 0.712 z-score, 0.395 z-score and 0.674 z-score, respectively.
